Compound activity deposited in PubChem by National Center for Advancing Translational Sciences (NCATS).
aSyn yeast inh: alpha-synuclein toxicity inhibition in yeast; Potency, µM (series often up to 46.1 µM), inactives show at the highest dose growth rescue (activation), most hits filed as activators; AID 652106; Yeast expressing alpha-synuclein, growth rescue, BacTiter-Glo, 24 h; 370,000 compounds, 0.14% hits; also: % of control where 0% means no effect; nearly all actives have a fitted effect of over 65% in size
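Readout is rescue of growth in alpha-synuclein-expressing yeast, so inhibitors of toxicity appear as activators. Growth after 24 hr at 30 deg C in galactose medium is quantified by luminescence.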
FUS suppressor: suppressors of FUS proteinopathy in yeast | 390,000 compounds, 0.24% hits | Potency, µM (highest dose often 76.6 µM), most hits filed as activators | AID 1347120 | S. cerevisiae FUS-expressing, growth rescue, OD600, 24 h;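 also: plate controls were DMSO vehicle for no effect and reference control for full effect; nearly all actives have a fitted effect of over 55% in size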
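Read-out: OD at 600 nm after 24hr at 30C, reporting rescue of FUS-induced yeast toxicity. Cells at OD 0.005 in galactose (2%) minimal medium; compounds tested in a dilution series; CP55940 titration from 92uM final as control.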
Abeta yeast res: A-beta toxicity reversal in yeast. yeast expressing A-beta42, growth rescue, OD600, 48 h; response scale: 0% DMSO, 100% iron-clioquinol control. Potency, µM (top dose mostly 46.1 µM), actives largely listed as activators. 410,000 compounds, 0.063% hits; also: nearly all actives have a fitted effect of over 55% in size
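Yeast growth medium received pinned compounds, then yeast cells expressing toxic A-beta were added; plates incubated at 30 C for 48 hr. Growth read as absorbance at 600 nm, normalized to DMSO and equimolar FeCl3 plus clioquinol controls.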
MmCpn inh: M. maripaludis TRiC chaperonin inhibition; Potency, µM (titrated, usually from 76.9 µM), without a hit: at the highest dose activity, negative = inhibition, actives largely listed as inhibitors; AID 504842; purified Mm-Cpn ATPase, ADP Transcreener TR-FRET; 330,000 compounds, 0.031% hits; also: % is scaled to controls: 0 for no effect and ±100 for the full control effect; nearly all actives have a fitted effect of over 80% in size
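ATPase read-out: TR-FRET ADP immunoassay (anti-ADP Eu cryptate vs ADP-d2), ex 320 nm, em 590/665 nm; signal drops as ADP forms. Enzyme 25 nM, ATP 10 uM, 30 min at 37°C after 10 min compound preincubation.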
ClpP mod: qHTS Assay for Activators of ClpP. Potency, µM (highest dose often 57.5 µM), for inactives: at the highest dose activity change, negative = active. purified B. subtilis ClpP, FRET peptide cleavage, 20 min. 340,000 compounds, 1.9% hits; active = well fitted falling curve with a large enough effect; inconclusive = small, poorly fitted or top-dose-only effect; inactive = no such curve, though single readings can be large or run the other way; also: the source files actives as falling curves though it sought activators and does not explain the sign; nearly all actives have a fitted effect of over 65% in size
Target sequence (P80244 whole entry, looked up): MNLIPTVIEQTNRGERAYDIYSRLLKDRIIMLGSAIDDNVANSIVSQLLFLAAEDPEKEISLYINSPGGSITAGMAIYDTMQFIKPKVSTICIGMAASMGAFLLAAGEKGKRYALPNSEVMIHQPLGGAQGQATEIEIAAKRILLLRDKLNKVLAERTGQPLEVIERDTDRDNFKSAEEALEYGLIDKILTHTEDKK
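Purified B. subtilis ClpP, 10 microg/mL final in Tris/HCl pH8 with KCl, BSA, glycerol and Tween-20, cleaved an Abz/nitrotyrosine-quenched decapeptide. Fluorescence (ex 320, em 430) was read at 0 and 20 min at room temperature. Delta was normalized to 5.8 microM ADEP and DMSO/no-enzyme controls.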
TDP-43 yeast inh: inhibitors of TDP-43 toxicity in yeast; 410,000 compounds, 1.8% hits; AID 652104; Potency, µM (titrated, usually from 46.1 µM), without a hit: at the top dose growth rescue (activation), usual class: activators; TDP-43 expressing yeast growth rescue, BacTiter-Glo, 24 h; also: % of control where 0% means no effect; nearly all actives have a fitted effect of over 50% in size
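Growth rescue of TDP-43-toxic yeast measured as ATP luminescence (BacTiter-Glo). Cells grown to mid-log in raffinose, induced in galactose at OD600=0.02, exposed to compound 24 hr at 30 deg C.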
The depositor's hits bear a star; i = inactive; ? = inconclusive; / = not tested or not shown. Hits are enriched below; roughly 3.6% of the tested compounds scored in any of these assays. Unless noted, calls follow the shape of the dose curve; as a rule, active = well fitted curve in the direction sought with a large enough effect; inconclusive = small, poorly fitted or top-dose-only effect, or another doubt; inactive = no such curve, though single readings can be large; an effect the other way counts as inactive or inconclusive. Potency is read from the fitted curve at half-maximal effect.

SMILES	aSyn yeast inh	FUS suppressor	Abeta yeast res	MmCpn inh	ClpP mod	TDP-43 yeast inh
O=c1oc2ccccc2n1CCCOc1ccccc1Cl	/	i	i	/	-2%	16µM*
O=C(O)c1ccc2c(c1)C(=O)N([C@H](Cc1c3ccccc3cc3ccccc13)C(=O)O)C2=O	/	/	/	0%	/	/
CCCCCCCCN1C(=O)[C@@H](CC(=O)NCc2cccc3ccccc23)C[C@@]2(C(=O)OC)C1=C[C@H](COCc1ccccc1)O[C@@H]2C	/	i	/	/	/	/
COCCCNC(=O)CSc1nc(-c2cccc(F)c2)[nH]c1-c1ccccc1	/	i	i	/	28µM*	-3%
Cn1c(=O)c2[nH]c(SCC(=O)NCCc3ccc(F)cc3)nc2n(C)c1=O	/	i	/	/	/	/
NC(=O)CSc1nc2ccccc2n1Cc1ccccc1F	?	i	i	-1%	-1%	23%
C=CCN=c1scc(-c2ccc(F)cc2)n1/N=C/c1ccccn1	-6%	i	?	-3%	/	?
CCn1c(/C=C2/C(=O)N(C)c3ccccc32)nc2ccccc2c1=O	19%	i	i	-15%	-1%	14µM*
CCOC(=O)c1c(NC(=O)c2cc3nc(-c4ccc(OC)cc4)cc(C(F)(F)F)n3n2)sc2c1CCC(C)C2 (stereo not drawn)	/	i	i	/	32µM*	-9%
Cc1sc2ccccc2[n+]1CCCCBr	-6%	/	/	/	-1%	/
COc1ccccc1C(=O)NCCc1csc(-c2ccc(C(F)(F)F)cc2)n1	/	?	i	/	-17%	25µM*
Cc1cccc(NC(=S)NNC(=O)c2ccco2)c1	-30%	i	i	0%	1%	-12%
CC12CN3CC(C)(CN(C1)C3c1ccc(OCc3ccccc3)cc1)C2=O (stereo not drawn)	/	i	i	/	1%	20µM*
CCCc1nc(-c2cc3ccc(C)cc3[nH]c2=O)no1	-15%	i	i	0%	28µM*	3%
c1ccc2nccnc2c1	-14%	/	/	/	-23%	/
O=C(c1ccco1)N1N=C(c2cccs2)CC1c1ccc(F)cc1 (stereo not drawn)	/	i	i	2%	-3%	?
CCn1c(SCc2ccc(C)cc2)nnc1-c1cnccn1	2%	i	i	0%	-6%	11µM*
CCOC(=O)c1c(N)n(CCOC(=O)c2cccs2)c2nc3ccccc3nc12	1%	i	i	-2%	7.9µM*	-7%
Cc1cnnc2ccccc12	/	/	/	/	-1%	/
CCOC(=O)Nc1nc(-c2ccc(Cl)cc2Cl)cs1	-37%	/	i	1%	-3%	11µM*
CCc1ccc(NS(=O)(=O)c2ccc3[nH]cc(C(=O)NC4CCCC4)c(=O)c3c2)cc1	/	28µM*	i	/	-24%	11%
Cc1cccc(NNC(=S)Nc2ccccc2)c1	13%	i	i	/	-1%	26%
CN(C1=C(NC(=O)c2ccc(Cl)cc2)C(=O)c2ccccc2C1=O)c1ccccc1	-5%	/	i	-1%	-2%	35µM*
COc1ccc(-c2nc3cc(NC(=O)CSc4ccc(C)cc4)ccc3o2)cc1	/	i	i	/	4%	18%
CCOC(=O)c1c(NC(=O)/C=C/c2ccc(OCC)c(OC)c2)sc2c1CCC2	2%	i	i	/	0%	9%
SMILES	aSyn yeast inh	FUS suppressor	Abeta yeast res	MmCpn inh	ClpP mod	TDP-43 yeast inh
COc1cccc(-c2sc3ccc(OC)cc3c2C#CCC(C)O)c1 (stereo not drawn)	-1%	?	i	-15%	4%	25µM*
OC(c1ccccc1)c1nc(-c2cc(F)cc(F)c2)cs1 (stereo not drawn)	18%	i	i	/	-2%	?
COc1ccccc1N(CC(=O)NCCN1CCOCC1)S(=O)(=O)c1ccc(C)cc1	-2%	i	i	-4%	-2%	7%
COc1ccc(S[C@]2(C(=O)N3CCN(C(C)=O)CC3)CC(=O)N(C(=O)c3ccccc3)[C@@H]2c2ccc(OC)cc2)cc1	/	i	/	/	/	/
O=S(=O)(Nc1cccc2cccnc12)c1ccccc1Br	6%	/	/	/	/	/
CCOc1cc(CCNC(=O)c2cc3sccc3n2CC)ccc1OC	/	i	/	/	/	/
O=C(O)CN1C(=O)/C(=C\c2cccc(OCc3ccccc3F)c2)SC1=S	-20%	i	8.9µM*	0%	/	11%
COc1cccc2cc(NC(=O)C3CCCCC3)c(=O)oc12	2%	i	i	1%	35µM*	-11%
O=C1CCCC2=C1C(c1cccs1)Nc1ccccc1N2 (stereo not drawn)	-12%	/	i	-1%	20µM*	7%
CC1(C)Cc2ccccc2-c2nnc(SCc3ccc(C#N)cc3)n21	18%	i	i	-1%	0%	13µM*
COc1ccc(CNC(=O)c2ccc(-c3ccccc3)cc2)cc1OC	-12%	i	i	-2%	-1%	-8%
COc1ccc(C(=S)N2CCCC2)cc1Br	11%	i	i	0%	-1%	11µM*
O=C(c1cccc(F)c1)N1CCN(c2cccc(Cl)c2)CC1	10%	i	i	-1%	28µM*	?
NNC(=O)c1ccc(COc2ccc3ccccc3c2)cc1	-7%	i	i	-6%	-4%	16µM*
CCOc1ccc(NS(=O)(=O)c2ccc(NS(=O)(=O)c3ccc(SC)cc3)cc2)cc1	0%	28µM*	i	1%	-4%	-4%
CN(C(=O)n1cnc2ccccc21)c1ccccc1	-1%	i	i	1%	1%	?
CC(=O)c1sc(Nc2ccc(Oc3ccccc3)cc2)nc1C	-6%	i	i	/	-24%	35µM*
COc1ccccc1N1CCN(C(=O)c2oc3ccc(Br)cc3c2C)CC1	4%	i	i	2%	-1%	18µM*
CC1Cc2cc(S(=O)(=O)NCCc3ccccc3)ccc2N1C(=O)C1CCC1 (stereo not drawn)	/	i	i	/	-7%	-5%
Cc1ccccc1-c1nc(C(=O)NCC2CCCO2)cc2c1[nH]c1ccccc12 (stereo not drawn)	6%	i	i	-11%	4%	10µM*
